We go through 13 molecules from PubChem BioAssay (NCI).

Values joined by “and” are separate entries in the source; they are usually repeats but may differ in a detail not shown here. Identical values can stand only once. The panel holds about 83,000 compounds, 20% with a hit somewhere; the sample as a whole holds those more often.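 Note: values are percent growth. 100 is the growth of untreated cells, values between 100 and 0 indicate rising inhibition; between -100 and 0 indicates cell death.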 Unmarked numbers belong to inactive results. Active and inactive are the calls of the source. Rule for the calls: active = growth percent below 10; inactive = the rest.

Among the test systems are NCI-H23 lung; NCI-H226 lung; NCI-H322M lung; HOP-62 NSCLC; NCI-H460 lung; HOP-92 NSCLC; NCI-H522 lung; A549/ATCC NSCLC; 786-0 renal; COLO 205 colon.
Holding throughout (assay): NCI-60 one-dose screen, 48 h (100 = growth as untreated, 0 = no growth, -100 = all killed)
What all share (settings): 10 µM unless noted

For the molecule `COc1ccc(/C(C)=C(\c2ccc(OCCN3CCCCCC3)cc2)c2ccc(OC(=O)C3CCCCC3)cc2)cc1`, the growth was -74% (active) in the test with NCI-H23 lung; -62.4% (active) with NCI-H226 lung; 5.75% (active) in the test with NCI-H322M lung; -73.4% (active) in the test with HOP-62 NSCLC; -65.6% (active) in the test with NCI-H460 lung; -88.9% (active) in the test with HOP-92 NSCLC. Moreover, the growth was -67.6% (active) with NCI-H522 lung, -32.9% (active) with A549/ATCC NSCLC, -84.2% (active) in the test on 786-0 renal and -63% (active) in the test on COLO 205 colon.
Take `NC(N)=NC(N)=NCCCc1ccco1`: the growth in the test with NCI-H23 lung was 105%; with NCI-H226 lung, 111%; with NCI-H322M lung it was 105%; in the test on HOP-62 NSCLC, 101%; in the test on NCI-H460 lung it was 108%; in the test with HOP-92 NSCLC, 95.4%. Further, the growth in the test with NCI-H522 lung is 93.6%; in the test with A549/ATCC NSCLC it was 102%; in the test with 786-0 renal it was 112%; in the test with COLO 205 colon, 111%.
Take `Nc1nc(Cl)nc2c1ncn2C1OC(CO)C(O)C1O` (stereo not given): the growth is 19.9% and 34.4% with NCI-H23 lung; 110% with NCI-H226 lung; 93.1% and 101% in the test with NCI-H322M lung; 46.6% and 63.7% in the test on HOP-62 NSCLC; 80% and 87.4% with NCI-H460 lung; 42.8% in the test with HOP-92 NSCLC. In addition, the growth with NCI-H522 lung is 50.6% and 52.1%; in the test on A549/ATCC NSCLC it was 46.2% and 49.9%; with 786-0 renal, 24.1% and 37.5%; in the test on COLO 205 colon, 70%.
In the case of `O=C(CN1C(=O)S/C(=C\C(Cl)=C\c2ccccc2)C1=O)NC1C=CS(=O)(=O)C1` (stereo not given), the growth was 16.7% with NCI-H23 lung; -21.7% (active) with NCI-H226 lung; 88.9% in the test with NCI-H322M lung; 86.5% in the test with HOP-62 NSCLC; 54% in the test with NCI-H460 lung; 37.2% with HOP-92 NSCLC. Besides, the growth in the test with NCI-H522 lung was -46.2% (active); with A549/ATCC NSCLC it was 68.5%; with 786-0 renal, -74.4% (active); in the test with COLO 205 colon, -21.8% (active).
As to `CCN(C(=O)N1CCN(c2cc3c(cc2F)c(=O)c(C(=O)O)cn3C2CC2)CC1)c1nc(-c2ccccc2)cs1`, the growth in the test with NCI-H23 lung was 6.27% (active); in the test on NCI-H226 lung it was 20.9%; in the test on NCI-H322M lung, 13.3%; in the test with HOP-62 NSCLC it was 36%; in the test with NCI-H460 lung, 5.27% (active); with HOP-92 NSCLC, -18.4% (active). Besides, the growth was -1.7% (active) in the test with NCI-H522 lung, 12.4% in the test on A549/ATCC NSCLC, 14.3% with 786-0 renal and 64.1% in the test with COLO 205 colon.
In the case of `BrC1=C(Br)C(Br)(Br)C(Br)=C1Br`, the growth in the test on NCI-H23 lung is 93%; in the test with NCI-H226 lung, 91.7%; with NCI-H322M lung, 107%; in the test with HOP-62 NSCLC, 101%; in the test on NCI-H460 lung it was 102%; in the test on HOP-92 NSCLC, 105%. In addition, the growth in the test with NCI-H522 lung was -15.2% (active); in the test with A549/ATCC NSCLC, 95.2%; with 786-0 renal, 82.4%; with COLO 205 colon, 69.6%.
With `O=C(Cc1ccc(F)cc1)c1ccccc1`, the growth in the test with NCI-H23 lung is 103%; in the test with NCI-H226 lung it was 110%; with NCI-H322M lung, 99%; in the test on HOP-62 NSCLC it was 109%; in the test on NCI-H460 lung, 108%; in the test on HOP-92 NSCLC it was 89.7%. Moreover, the growth in the test on NCI-H522 lung is 101%; in the test on A549/ATCC NSCLC it was 102%; in the test on 786-0 renal, 97.6%; in the test with COLO 205 colon, 134%.
For `COc1cc2cc(NCc3ccncc3)nc(C)c2cc1OC`, the growth is 91.5% in the test on NCI-H23 lung; 89.7% with NCI-H226 lung; 103% in the test on NCI-H322M lung; 62% in the test on HOP-62 NSCLC; 102% in the test with NCI-H460 lung; 87.2% with HOP-92 NSCLC. Moreover, the growth is 80.4% in the test on NCI-H522 lung, 78.9% in the test with A549/ATCC NSCLC, 71.8% with 786-0 renal and 95.8% with COLO 205 colon.
Turning to `CCC(=O)Oc1cc(Cl)c(Cl)cc1Cl`, the growth in the test on NCI-H23 lung is 102%; with NCI-H226 lung, 97.7%; in the test on NCI-H322M lung it was 104%; in the test with HOP-62 NSCLC, 105%; in the test with NCI-H460 lung, 104%; in the test on HOP-92 NSCLC it was 100%. For the same molecule, the growth in the test with NCI-H522 lung is 99.8%; in the test with A549/ATCC NSCLC, 101%; in the test on 786-0 renal, 98.2%; in the test with COLO 205 colon, 113%.
Turning to `O=C1CCCCN1CCCCC#Cc1cccc(C#Cc2cccnc2)c1`, the growth is 88.5% in the test with NCI-H23 lung; 78.1% in the test on NCI-H226 lung; 180% in the test with NCI-H322M lung; 114% and 98.7% in the test with HOP-62 NSCLC; 73% with NCI-H460 lung; 31.9% in the test on HOP-92 NSCLC. Also, the growth in the test on NCI-H522 lung was 75.7%; in the test with A549/ATCC NSCLC it was 81%; with 786-0 renal it was 116% and 89.9%; in the test with COLO 205 colon, 83.5%.
As to `C#CCOCC1CN(C)C(=O)O1` (stereo not given), the growth with NCI-H23 lung is 111%; in the test with NCI-H226 lung it was 103%; in the test on NCI-H322M lung it was 114%; with HOP-62 NSCLC it was 131%; with NCI-H460 lung, 103%; with HOP-92 NSCLC, 97.8%. Moreover, the growth with NCI-H522 lung is 99.7%; in the test on A549/ATCC NSCLC, 93.7%; with 786-0 renal, 110%; in the test with COLO 205 colon, 123%.
On to `C=C1C(=O)O[C@H]2[C@H]1CC/C(CNS(=O)(=O)c1ccc3ccccc3c1)=C\CC[C@@]1(C)O[C@@H]21`, for which the growth was -3.15% (active) in the test with NCI-H23 lung; -25.4% (active) in the test with NCI-H226 lung; 92.1% in the test with NCI-H322M lung; 78.4% in the test with HOP-62 NSCLC; 91.7% in the test on NCI-H460 lung; -29.6% (active) with HOP-92 NSCLC. For the same molecule, the growth was -78.6% (active) in the test on NCI-H522 lung, 69% in the test on A549/ATCC NSCLC, -67% (active) in the test on 786-0 renal and -84.5% (active) in the test with COLO 205 colon.
For the molecule `CS(=O)(=O)Nc1cc(-c2ccc3ncnc(Nc4ccc(F)c(Cl)c4)c3c2)cnc1Cl`, the growth was 16.9% in the test on NCI-H23 lung; 17.6% in the test on NCI-H226 lung; 3.88% (active) in the test on NCI-H322M lung; 15.1% with HOP-62 NSCLC; 10.6% in the test on NCI-H460 lung; -23.6% (active) with HOP-92 NSCLC. The growth in the test on NCI-H522 lung was 14%; in the test on A549/ATCC NSCLC, 1.72% (active); with 786-0 renal, 7.37% (active); in the test with COLO 205 colon, -57.2% (active).
